High-throughput results as filed in PubChem BioAssay.
An excerpt weighted towards active compounds, which were near 5.9% of everything screened.
rCAG binder = binders of r(CAG) RNA repeats, primary screen, biochemical, fluorescence; AID 651821, 2012; r(CAG) RNA repeat, TO-PRO-1 dye displacement fluorescence; inhibition, % at 3 µM; 370,000 compounds, 1.3% hits;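 active = inhibition above the plate cutoff, the mean of all test compounds on that plate plus 3 SD, cut at about 35% in these data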;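 note: 0% = DMSO alone and 100% = 100 µM mitoxantrone as full dye displacement; higher means more dye released from RNA so lower well fluorescence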
PRMT1 inh = PRMT1 methyltransferase inhibitors, primary screen, biochemical, fluorescence polarization; AID 652257, 2013; 370,000 compounds, 1.3% hits; recombinant PRMT1, activity-based probe fluorescence polarization; inhibition, % at 2.79 µM;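 active = inhibition above about 21% made by adding two undisclosed values, limit read from the data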
Target sequence (Q99873 whole entry, looked up): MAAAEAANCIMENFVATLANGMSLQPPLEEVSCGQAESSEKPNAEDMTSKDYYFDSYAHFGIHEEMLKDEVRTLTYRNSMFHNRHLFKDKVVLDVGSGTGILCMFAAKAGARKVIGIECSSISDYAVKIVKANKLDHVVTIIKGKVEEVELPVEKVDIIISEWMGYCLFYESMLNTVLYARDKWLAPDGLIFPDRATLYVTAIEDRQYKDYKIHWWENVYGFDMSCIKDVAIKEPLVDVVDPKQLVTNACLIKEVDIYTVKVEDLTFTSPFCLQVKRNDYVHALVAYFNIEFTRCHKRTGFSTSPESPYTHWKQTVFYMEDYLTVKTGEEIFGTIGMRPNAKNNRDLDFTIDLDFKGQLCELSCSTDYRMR
Rtt109 Vps75 = inhibitors of C. albicans Rtt109/Vps75 HAT, primary screen, biochemical, ThioGlo CoA-SH fluorescence, plate reader. purified Rtt109/Vps75, 4 h. Histone acetyltransferase RTT109 (Candida albicans (strain SC5314 / ATCC MYA-2876)), …. inhibition, % at 34.9 µM. AID 540336, 2011. 330,000 compounds, 0.16% hits;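 active = inhibition of at least 50% in every replicate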
ALR H2O2 inh = inhibitors of human ALR sulfhydryl oxidase, primary screen, biochemical, H2O2 detection, HRP-luminol luminescence, single point. FAD-linked sulfhydryl oxidase ALR (Homo sapiens), P55789. purified ALR, DTT oxidation. inhibition, % (concentration not given with the values). 290,000 compounds, 3.8% hits. AID 485317, 2010;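 active = mean replicate inhibition above about 79%, with every replicate also reaching it, limit read from the data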
ABHD5 PLIN5 PPI = ABHD5-PLIN5 interaction inhibitors, primary screen, cell lysate, split luciferase complementation, luminescence. Perilipin-5 (Homo sapiens) + 1-acylglycerol-3-phosphate O-acyltransferase ABHD5 (Homo …. Split G. princeps luciferase complementation, 4 h. inhibition, % at 4 µM. 360,000 compounds, 0.78% hits;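 active = inhibition above the mean inhibition across every tested compound plus 3 SD, cut at about 22% in these data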;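 note: 0% = DMSO only wells and the 100% control is not disclosed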
LANA-H2B inh = blockers of LANA interaction with H2A/H2B – biochemical, FP readout, HTS, primary screen; cell-free LANA-H2A/H2B peptide, fluorescence polarization; Protein LANA1 (Human herpesvirus 8 type P (isolate GK18)), Q9QR71; inhibition, % (no concentration beside the values); 320,000 compounds, 0.6% hits; in the data active = inhibition mostly above about 10%, no sharp cut-off; inactive = mostly below about 6.7%
PRMT1 confirm = PRMT1 methyltransferase inhibitors, confirmation, biochemical, fluorescence polarization, triplicate; AID 687036, 2013; inhibition, % at 2.79 µM; recombinant His-PRMT1, activity-based probe fluorescence polarization; 3,300 compounds, 42% hits; shares compounds with PRMT1 inh;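 active = mean inhibition across replicates above the hit cutoff derived for the earlier primary screen, cut at about 22% in these data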
Numbers without * were called inactive; . = no result given; ! = not active in a repeat.

SMILES	rCAG binder	PRMT1 inh	Rtt109 Vps75	ALR H2O2 inh	ABHD5 PLIN5 PPI	LANA-H2B inh	PRMT1 confirm
Cc1cc(=O)oc2cc(OCC(=O)OCC(=O)NCCc3ccccc3)ccc12	-4.4	27.1*!	-9.5	-2.3	1.2	5.5	-1.6
CN(C)Cc1c(C(C)(C)O)[nH]c2cc(C(F)(F)F)ccc12	1.2	0.1	.	.	.	.	.
CCOC(=O)CCNC(=O)N1CCCC(Cc2ccccc2)(C(=O)OCC)C1 (stereo not drawn)	-4.9	-4.7	16.8	.	10.4	0.5	.
COc1cccc2c(SCC(=O)N/N=C/c3ccc(O)cc3O)cc(C)nc12	23.2	46.4*	-23.3	.	2.8	.	-0.4
COc1cccc(-c2ncn(CCc3ccccc3OC)c2C(C)C)c1	-1.3	-2.2	.	.	-3.3	.	.
COc1cccc(C(=O)NN2c3ccccc3CCc3ccccc32)c1	1.9	-0.4	10.7	6.0	-8.7	-94.8	.
COCc1cccc(-c2csc(C(O)c3ccc(F)c(F)c3)n2)c1 (stereo not drawn)	3.5	52.2*	.	.	-9.1	.	-0.8
O=C(c1ccc(F)c(F)c1)N1CCCc2ccccc21	-3.4	-0.4	-4.6	-2.5	-1.3	0.8	.
N#C/C(=N\Nc1ccc(F)cc1)C(=N)N1CCCCC1	-3.4	2.7	5.7	64.2	4.0	-0.5	.
C=CCNc1nnc(SC2CC(=O)N(c3ccc(OC)cc3)C2=O)s1 (stereo not drawn)	2.3	83.5*	126.0*	36.8	12.8	1.0	72.2*
Nc1cc(=O)[nH]c(SCc2nnnn2-c2ccc(Cl)cc2)n1	3.0	4.2	-0.3	0.2	-0.8	-0.1	.
CC(C)C(NC(=O)C1CCCCC1)C(=O)NCCc1ccccc1 (stereo not drawn)	-0.5	24.9*	-5.2	0.3	0.9	0.7	-1.1
CS(=O)(=O)c1ccc(S(=O)CC(=O)OCc2ccccc2)c([N+](=O)[O-])c1 (stereo not drawn)	4.9	65.7*	3.6	.	40.3*	.	33.5*
COC(=O)C1=C(C)N(Cc2ccccc2C(F)(F)F)C(=NCc2ccc3c(c2)OCO3)NC1CCc1ccccc1 (stereo not drawn)	10.2	3.5	.	.	.	.	.
COC(=O)C[C@@H]1CC[C@H]2[C@H](COc3ccc(NC(=O)Nc4ccc(C#N)cc4)cc3C(=O)N2C)O1	7.4	-3.0	.	.	.	.	.
Cc1cc(C)n(CCc2nc(-c3ccc(C)o3)cs2)n1	3.1	68.5*	-1.0	95.2*	14.4	-3.2	33.6*
COc1cc(OC)cc(OC)c1	0.4	1.4	.	.	-0.4	.	.
COc1ccc(C(=O)NCCNc2nc3cc(C)cc(C)c3cc2C#N)c(OC)c1	6.6	-2.2	.	.	0.9	.	.
Cc1cc(C)c2sc(C)[n+](CCCS(=O)(=O)[O-])c2c1	12.9	50.7*	90.1*	14.7	7.1	-3.8	31.7*
CN(C)S(=O)(=O)c1cccc(C(=O)C2=C3SC=C(c4ccccc4)N3CC2)c1	15.6	26.5*	14.9	-2.8	-4.0	-2.8	27.9*
COc1cc(C=O)ccc1O	0.7	3.9	.	.	2.4	.	.
Cc1ccc(-c2n[nH]c(=S)n2/N=C/c2cccs2)cc1	24.6	32.0*	-4.2	8.5	-23.1	1.1	8.1
COc1cccc(N2C(=O)CC(N3CCC(c4nc5ccccc5[nH]4)CC3)C2=O)c1 (stereo not drawn)	2.1	60.0*	8.7	-7.7	6.3	-3.4	0.4
Cc1cc(NC(=O)c2ccc(NC(=O)C3CCCO3)cc2)ccc1Br (stereo not drawn)	1.9	1.8	1.8	5.2	-6.9	2.7	.
O=C1SC(c2ccccc2)=N/C1=C/c1ccco1	11.8	8.8	9.0	-4.0	4.9	1.8	.
Cc1ccc(-c2csc3nc(C)n(-n4cccc4)c(=O)c23)o1	1.3	26.1*	14.3	2.9	5.7	0.7	7.5
NS(=O)(=O)c1cccc(NC(=O)CSc2ncnc3ccccc23)c1	8.0	37.5*	-7.5	99.3*	5.3	-4.1	14.2
